Assay results as given in PubChem BioAssay (NCI).
The panel holds about 83,000 compounds, 20% with a hit somewhere; the sample as a whole holds those more often.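 Note: values are percent growth. 100 is the growth of untreated cells, values between 100 and 0 indicate rising inhibition; between -100 and 0 indicates cell death.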 Calls of active or inactive are those of the source. The calls were made as follows: active = growth percent below 10; inactive = the rest.

Tests used:
Test in all cases: NCI-60 one-dose screen, 48 h (100 = growth as untreated, 0 = no growth, -100 = all killed)
Details in all cases: 10 µM
HCT-15 colon = tested on: HCT-15 colon
HT29 colon = tested on: HT29 colon
SNB-75 CNS = tested on: SNB-75 CNS
SNB-19 CNS = tested on: SNB-19 CNS
U251 CNS = tested on: U251 CNS
PC-3 prostate = tested on: PC-3 prostate
SK-MEL-5 melanoma = tested on: SK-MEL-5 melanoma
UACC-62 melanoma = tested on: UACC-62 melanoma
LOX IMVI melanoma = tested on: LOX IMVI melanoma
SK-MEL-28 melanoma = tested on: SK-MEL-28 melanoma
SK-MEL-2 melanoma = tested on: SK-MEL-2 melanoma
EKVX NSCLC = tested on: EKVX NSCLC
SN12C renal = tested on: SN12C renal
UO-31 renal = tested on: UO-31 renal
TK-10 renal = tested on: TK-10 renal
ACHN renal = tested on: ACHN renal
CAKI-1 renal = tested on: CAKI-1 renal
A498 renal = tested on: A498 renal
CCRF-CEM leukemia = tested on: CCRF-CEM leukemia
MOLT-4 leukemia = tested on: MOLT-4 leukemia

Measured: growth

O=C(Nc1cc(Cl)cc2c1-c1ccc(Cl)cc1C2O)C(Cl)Cl (stereo not given)
inactive: HCT-15 colon 82.5% | HT29 colon 84.9% | SNB-75 CNS 65.9% | SNB-19 CNS 70% | U251 CNS 78.4% | PC-3 prostate 67.7% | SK-MEL-5 melanoma 41.5% | UACC-62 melanoma 60.3% | LOX IMVI melanoma 76.2% | SK-MEL-28 melanoma 84.6% | SK-MEL-2 melanoma 110% | EKVX NSCLC 69% | SN12C renal 82.2% | UO-31 renal 74% | TK-10 renal 118% | ACHN renal 61.9% | CAKI-1 renal 67.5% | A498 renal 74.4% | CCRF-CEM leukemia 69.1% | MOLT-4 leukemia 78.8%

CCCN(CCC)C(=O)[C@H](CC)[C@@H]1CC[C@@H](C)[C@@H]([C@H](C)[C@@H](O)[C@@H](C)C(=O)[C@H](CC)C2O[C@]3(C=C[C@@H](O)[C@]4(CC[C@@](C)([C@H]5CC[C@](O)(CC)[C@H](C)O5)O4)O3)[C@H](C)C[C@@H]2C)O1 (stereo not given in full)
inactive: SNB-19 CNS 17.8% | U251 CNS 21.5% | UACC-62 melanoma 14.9% | SK-MEL-28 melanoma 24.2% | TK-10 renal 20.7% | MOLT-4 leukemia 15.3%
active: HCT-15 colon -9.51% | HT29 colon 7.02% | SNB-75 CNS -12.8% | PC-3 prostate 6.69% | SK-MEL-5 melanoma -92.4% | LOX IMVI melanoma 1.21% | SK-MEL-2 melanoma 0.709% | EKVX NSCLC -13.6% | SN12C renal 3.43% | UO-31 renal -16.8% | ACHN renal -2.43% | CAKI-1 renal -8.15% | A498 renal -20.3%

COc1cc2ncnc(NC3CCC(O)CC3)c2cc1OC (stereo not given)
inactive: HCT-15 colon 101% | HT29 colon 90% | SNB-75 CNS 91.9% | SNB-19 CNS 97.4% | U251 CNS 90.2% | PC-3 prostate 87.7% | SK-MEL-5 melanoma 98.6% | UACC-62 melanoma 97.1% | LOX IMVI melanoma 95.3% | SK-MEL-28 melanoma 108% | SK-MEL-2 melanoma 97.1% | EKVX NSCLC 80.8% | SN12C renal 106% | UO-31 renal 76.2% | TK-10 renal 90% | ACHN renal 94.9% | CAKI-1 renal 88.5% | A498 renal 93.7% | MOLT-4 leukemia 62.8%

O=[N+]([O-])c1ccc2ncccc2c1Cl
inactive: HCT-15 colon 13.2% | SNB-75 CNS 73.9% | SNB-19 CNS 62.7% | U251 CNS 35.9% | PC-3 prostate 38.5% | SK-MEL-5 melanoma 89.3% | UACC-62 melanoma 54.7% | LOX IMVI melanoma 20.9% | SK-MEL-28 melanoma 76.2% | SK-MEL-2 melanoma 77.4% | EKVX NSCLC 119% | SN12C renal 45.6% | UO-31 renal 30.2% | TK-10 renal 66.7% | ACHN renal 56.2% | CAKI-1 renal 32% | A498 renal 100% | CCRF-CEM leukemia 12.3% | MOLT-4 leukemia 30%
active: HT29 colon 9.81%

CC(=O)N[C@H](C(=O)N[C@@H](CCCNC(=N)N)C(=O)N[C@@H](CCCCN)C(=O)N[C@@H](CCCNC(=N)N)C(=O)N[C@]1(C)CCC/C=C\CCC[C@@](C)(C(=O)N[C@@H](CC(C)C)C(=O)N[C@@H](CC(C)C)C(=O)N[C@@H](CCC(N)=O)C(=O)N[C@@H](CCC(=O)O)C(=O)N[C@@H](CCCNC(=N)N)C(=O)N[C@@H](CCC(=O)O)C(=O)N[C@@H](CC(C)C)C(=O)N[C@H](C(=O)N[C@@H](CCC(=O)O)C(N)=O)C(C)C)NC(=O)[C@H](CCCNC(=N)N)NC(=O)[C@H](CC(C)C)NC1=O)C(C)C
inactive: HCT-15 colon 109% | HT29 colon 95.3% | SNB-75 CNS 119% | SNB-19 CNS 105% | U251 CNS 100% | PC-3 prostate 104% | SK-MEL-5 melanoma 102% | UACC-62 melanoma 105% | LOX IMVI melanoma 105% | SK-MEL-28 melanoma 111% | SK-MEL-2 melanoma 101% | EKVX NSCLC 101% | SN12C renal 103% | UO-31 renal 114% | TK-10 renal 96.2% | ACHN renal 109% | CAKI-1 renal 98.9% | A498 renal 116% | MOLT-4 leukemia 105%

COc1cc(C(=O)/C=C/c2c[nH]c3ccccc23)cc(OC)c1OC
inactive: HCT-15 colon 19% | SNB-75 CNS 45.9% | SNB-19 CNS 34.9% | U251 CNS 14.7% | PC-3 prostate 35.4% | UACC-62 melanoma 30.6% | LOX IMVI melanoma 14.4% | SK-MEL-28 melanoma 64.7% | SK-MEL-2 melanoma 19.5% | EKVX NSCLC 35.2% | SN12C renal 25.2% | UO-31 renal 20.9% | TK-10 renal 48% | ACHN renal 18.7% | CAKI-1 renal 27.6% | A498 renal 10.2% | MOLT-4 leukemia 17.6%
active: HT29 colon -21.1% | SK-MEL-5 melanoma -53.1%

O=C(Nc1ccc(OS(=O)(=O)c2ccccc2)cc1)C1CCCCC1
inactive: HCT-15 colon 67.7% | HT29 colon 39.3% | SNB-75 CNS 95.7% | SNB-19 CNS 89.2% | U251 CNS 69.6% | PC-3 prostate 72.7% | SK-MEL-5 melanoma 77.1% | UACC-62 melanoma 89.5% | LOX IMVI melanoma 86.2% | SK-MEL-28 melanoma 91.7% | SK-MEL-2 melanoma 88.4% | EKVX NSCLC 84.3% | SN12C renal 96.4% | UO-31 renal 96.7% | TK-10 renal 97.4% | ACHN renal 104% | CAKI-1 renal 93.1% | A498 renal 105% | MOLT-4 leukemia 74%
